Hits are enriched below; roughly 4.2% of the tested compounds scored in any of these assays.
TRPV1 ag = agonists of human vanilloid receptor 1 (TRPV1); Q8NER1; TRPV1-expressing cells, Fluo-8 calcium influx, agonist mode; activation, % at 8.33 µM; 0.19% of 320,000 active; in the data active means activation above about 80%; inconclusive means between about 30% and that limit; further: 0% is about no effect
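TRPV1-expressing cells were cultured overnight at 35.5C and loaded with Fluo-8 calcium dye for 40 to 90 min at room temperature. After a 10 s baseline, compound was added and calcium influx was read kinetically for 3 min (ex 480/em 520 nm).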
TRPV1 potentiator = enhances activation of the human vanilloid receptor TRPV1 | TRPV1-expressing cells, Fluo-8 calcium influx, capsaicin EC20 potentiation | potentiation, % at 8.33 µM | Q8NER1 | 0.02% of 320,000 active; in the data active means potentiation above about 80%; inconclusive means between about 30% and that limit; further: 0% is about no effect
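TRPV1-expressing cells were cultured overnight at 35.5C and loaded with Fluo-8 calcium dye for 40 to 90 min at room temperature. After a 10 s baseline, compound was added and calcium influx was read kinetically for 3 min (ex 480/em 520 nm).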
D1 ag = agonists of human D1 dopamine receptor. P21728. HEK293 T-REx D1 cells, calcium flux, agonist mode. activation, % at 2 µM. 1% of 360,000 active. AID 504660; in the data active means activation above about 30%; further: 0% is about no effect
Target sequence (P21728 whole entry, looked up): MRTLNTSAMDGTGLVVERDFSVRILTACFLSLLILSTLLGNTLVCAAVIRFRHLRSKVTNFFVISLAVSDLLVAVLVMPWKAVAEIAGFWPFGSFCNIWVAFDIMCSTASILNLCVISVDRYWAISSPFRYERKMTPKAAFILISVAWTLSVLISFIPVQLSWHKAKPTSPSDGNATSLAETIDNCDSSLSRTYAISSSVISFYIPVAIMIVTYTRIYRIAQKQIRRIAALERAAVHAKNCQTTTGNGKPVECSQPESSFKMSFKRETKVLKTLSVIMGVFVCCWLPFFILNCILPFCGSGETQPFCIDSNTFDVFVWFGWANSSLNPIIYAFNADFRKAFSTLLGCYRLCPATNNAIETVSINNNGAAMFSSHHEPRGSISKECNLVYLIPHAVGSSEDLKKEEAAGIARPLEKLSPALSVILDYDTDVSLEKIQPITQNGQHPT
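Inducible HEK293 T-REx D1 cells, force-coupled to calcium signalling, were plated at 4000 cells/well with tetracycline and held overnight at 30 C. After no-wash calcium dye loading, compound-evoked calcium rise over 180 s flagged agonists.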
D1 antag = human D1 dopamine receptor antagonism; P21728; HEK293 TREx D1 cells, calcium flux, dopamine EC80; hits give low values; activity change, negative = inhibition, % at 10 µM; 3.2% of 360,000 active; AID 504652; in the data active means activity change below about -30%; further: on the % scale 0 is the no-effect control and ±100 the full control effect
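Kinetic fluorescence of a calcium dye serves as the read-out. D1-expressing Hek293 Trex cells, induced overnight at 30 C, are exposed to compound for 180 s before an EC80 dopamine addition, then read 180 s further.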
D1 PAM = enhances dopamine response at the human D1 receptor | 0.036% of 360,000 active | potentiation, % at 10 µM | P21728 | AID 504651 | HEK293 TREx D1 cells, calcium flux, dopamine EC20 potentiation; in the data active means potentiation above about 30%; further: 0% is about no effect
Starred values were filed as active, the others as inactive; u = inconclusive; x = no result given; ! = repeats disagree.

SMILES	TRPV1 ag	TRPV1 potentiator	D1 ag	D1 antag	D1 PAM
O=C1S/C(=C/c2ccc(N3CCOCC3)o2)C(=O)N1Cc1c(F)cccc1Cl	u	19	129*	x	0
Cc1ccc2c(c1)[nH]c1c(=O)n(CCC3=CCCCC3)cnc12	0	1	1	-32*	-6
O=C(COC(=O)c1cccc(S(=O)(=O)N2CCN(c3ccccc3)CC2)c1)NCC1CCCO1 (stereo not given)	5	0	3	-34*	-4
Cc1cccc(CCNC(=O)CN(c2ccc(C(C)C)cc2)S(=O)(=O)c2c(C)nn(C)c2C)c1	x	x	12	0	-2
O=C(NCc1ccccn1)c1ccc2c(=O)n(CCc3ccccc3)c(=O)[nH]c2c1	-5	0	9	-54*	-10
CCC(=O)NC(c1ccc(OC)cc1)c1cc(Cl)c2cccnc2c1O (stereo not given)	84*	9	0	2	-1
Cn1c(CCNC(=O)c2ccc(F)cc2)nc2ccccc21	10	-8	2	-20	0
CC(=O)Nc1ccc(Nc2nc(C)c([N+](=O)[O-])c(Nc3ccccc3)n2)cc1	4	1	2	49	1
Cc1cccc2c1-c1sc(C(=O)Nc3cccnc3)cc1CO2	u	9	1	-22	-19
CCOC(=O)c1[nH]c(Cc2[nH]c(C(=O)OCC)c(C)c2CCC(=O)OC)c(CCC(=O)OC)c1C	7	0	4	-55*	-14
CCCCCCOc1ccc(C2C(=O)N(C3CCCCC3)CC(=O)N2CCCC)cc1 (stereo not given)	x	x	-2	-11	-1
Cc1ccccc1OCC(=O)Nc1cccc(C(=O)OCc2cc(=O)n3c(C)csc3n2)c1	x	x	0	-12	0
CC1(C)CC(NC(=O)C(c2ccccc2)c2ccccc2)CC(C)(C)N1	2	13	2	-32*	-1
O=C1c2ccccc2N2C(=O)c3ccccc3C2N1Cc1ccco1 (stereo not given)	6	-5	0	-50*	-3
CCCCc1nc(N2CCN(C(=O)c3ccco3)CC2)c(C#N)c2c1CCCC2	86*	-27	19	7	4
Cc1cc(C)nc(/N=C(\N)Nc2ccc(OCc3ccccc3)cc2)n1	30	-4	102*	-38*	1
CCCC1(c2ccccc2)NC(=O)N(CC(=O)Nc2cc(S(=O)(=O)N3CCOCC3)ccc2Cl)C1=O (stereo not given)	1	-2	7	-30*	-5
O=c1c2ccccc2sn1-c1ccccc1	22	2	2	13	-6
CCCCC(=O)Nc1ccc(Cl)cn1	3	14	0	-15	0
CCC(Oc1ccccc1)C(=O)N1CCN(Cc2cc(=O)n3nc(-c4cccc(C)c4)sc3n2)CC1 (stereo not given)	x	x	-1	-9	-2
C=C[C@@H]1c2ccccc2N(S(=O)(=O)c2ccc(C)cc2)[C@H](c2ccccc2C(F)(F)F)C1(C#N)C#N	1	6	0	28	2
Nc1c(Cl)cc(C2=NCCn3nc4cc([N+](=O)[O-])ccc4c32)cc1Cl	0	20	-1	-6	-6
O=[N+]([O-])c1cc(-c2nc(-c3cccnc3)no2)ccc1NCc1ccccc1	x	x	16	-23	-3
S=C(NCc1ccncc1)Nc1ccc(Br)cc1	u	-18	12	-17	-3
CCOC(=O)CN(C(=O)CSc1nnc(C)n1-c1ccccc1)c1ccccc1	u	-1	1	-52*	-4
COc1ccc(NC(=O)CN(C)C(=O)c2cccc(S(=O)(=O)N3CCN(C)CC3)c2)cc1	-4	-1	0	-10	-1
CCCN(C(=O)c1coc(=O)c2ccccc12)c1ccccc1C	x	x	1	1	0
O=C(NCC(c1cccnc1)N1CCc2ccccc21)c1cccc(F)c1 (stereo not given)	x	x	1	-13	-3
